This is a sample that favours compounds with a hit; in the whole collection about 12% have one here.
HP1b binding inh – blocks HP1-beta chromodomain binding to methylated histone tails; P83916; AlphaScreen HP1-beta / biotin-H3K9me3 peptide binding; Potency, µM (highest dose often 114 µM), hits mostly inhibitors; hit rate 0.56% among 390,000; AID 540317; note: nearly all actives have a fitted effect of over 70% in size
Target sequence (P83916 whole entry, looked up): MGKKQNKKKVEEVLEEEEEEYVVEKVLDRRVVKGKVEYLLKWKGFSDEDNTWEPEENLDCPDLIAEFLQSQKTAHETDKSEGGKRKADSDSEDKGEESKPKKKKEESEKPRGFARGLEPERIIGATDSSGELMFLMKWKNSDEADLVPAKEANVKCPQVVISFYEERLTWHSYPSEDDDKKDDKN
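Compound inhibition of the preformed complex between 50 nM HP1-beta and 50 nM biotinylated H3K9me3 peptide was read by AlphaScreen. Buffer was PBS pH 7.4 with 0.01% Tween-20. Incubations ran 30 min at room temperature, with 10 ug/mL donor/acceptor beads.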
L3MBTL1 inh – L3MBTL1 (human) inhibition | Q9Y468 | AlphaScreen L3MBTL1–H3K9me1 peptide binding | Potency, µM (doses to about 57.1 µM), actives largely listed as inhibitors | hit rate 0.66% among 230,000; note: nearly all actives have a fitted effect of over 60% in size
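L3MBTL1 (50 nM) pre-complexed 30 min with biotinylated H3(1-15)K9me1 peptide (75 nM), then compounds added for 30 min at room temperature; AlphaScreen streptavidin donor/nickel chelate acceptor beads (10 ug/mL final) read after 30 min dark incubation.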
BAZ2B inh – blocks human BAZ2B; AlphaScreen BAZ2B-H3K14Ac peptide displacement; AID 504333; Potency, µM (series often up to 114 µM), hits mostly inhibitors; hit rate 4.4% among 360,000; note: nearly all actives have a fitted effect of over 60% in size
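AlphaScreen displacement: compounds (up to 110uM) incubated 30 min at room temperature with a preformed 50 nM BAZ2B/50 nM biotinylated H3K14Ac peptide complex in PBS pH 7.4 with Tween-20. Donor and acceptor beads at 10 ug/mL final added, 20 min light-protected before reading.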
JMJD2A Tudor – inhibitors of human JMJD2A Tudor domain. O75164. AlphaScreen JMJD2A-Tudor / H3K4me3 peptide binding. Potency, µM (series often up to 114 µM), hits mostly inhibitors. hit rate 4.4% among 390,000; note: nearly all actives have a fitted effect of over 50% in size
Sfp inh – Sfp phosphopantetheinyl transferase inhibition; Q9F4F7; Biochemical Sfp PPTase activity, qHTS; Potency, µM, most hits filed as inhibitors; hit rate 3.5% among 310,000;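 note: the enzyme is Sfp with the accession as filed and its product quenches rhodamine fluorescence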
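Step 1, compound plus 15 nM Sfp-PPTase, 15 min, room temperature. Step 2, add rhodamine-CoA (5 uM) and BHQ-2-YbbR (12.5 uM). Step 3, read 525/598 nm fluorescence at 0 and 30 min.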
G9a block – blocks human histone lysine methyltransferase G9a; G9a H3K9 monomethylation, AlphaScreen, 2 h; hit rate 8.8% among 350,000; Potency, µM (titrated, usually from 102 µM), most hits filed as inhibitors; note: nearly all actives have a fitted effect of over 75% in size
Target sequence (Q96KQ7 913-1193 limits assumed): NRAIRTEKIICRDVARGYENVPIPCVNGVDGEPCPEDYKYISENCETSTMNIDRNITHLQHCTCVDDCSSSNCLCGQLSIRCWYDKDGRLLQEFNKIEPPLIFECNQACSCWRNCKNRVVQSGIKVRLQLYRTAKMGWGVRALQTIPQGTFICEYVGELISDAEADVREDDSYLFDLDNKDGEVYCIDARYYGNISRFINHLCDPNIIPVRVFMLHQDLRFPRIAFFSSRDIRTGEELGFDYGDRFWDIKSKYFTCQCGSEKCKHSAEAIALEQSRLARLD
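Compounds were preincubated with 20 nM G9a for 15 min, after which biotinylated H3K9 peptide (500 nM) and SAM (20 uM) started a 2 h room-temperature reaction. Monomethylated product was quantified by antibody-based AlphaScreen chemiluminescence.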
Hits are given with their value; ! = a repeat was not active; [ ] = dose if it differs, or a comment. Calls come from the whole dose curve; as a rule, active = well fitted curve in the direction sought with a large enough effect; inconclusive = small, poorly fitted or top-dose-only effect, or another doubt; inactive = no such curve, though single readings can be large; an effect the other way counts as inactive or inconclusive.

What do the screens show for `Cc1[nH]c2ccccc2c1SCC(=O)O`?
HP1b binding inh: inactive; L3MBTL1 inh: inactive; BAZ2B inh: inactive; JMJD2A Tudor: inactive; Sfp inh: inactive; G9a block: inconclusive

What do the screens show for `O=c1cc(-c2ccc(O)cc2)oc2cc(OC3OC(CO)C(O)C(O)C3O)c(C3OC(CO)C(O)C(O)C3O)c(O)c12` (stereo not drawn)?
Sfp inh: inactive

How did CC1=C(C(=O)O)N2C(=O)[C@@H](NC(=O)C(N)C3=CCC=CC3)[C@H]2SC1 (stereo partly drawn) do in these assays?
G9a block: 11.9µM!

What do the screens show for `CC1CCN(S(=O)(=O)CCNC(=O)c2ccccc2)CC1`?
HP1b binding inh: inactive; L3MBTL1 inh: inactive; BAZ2B inh: inactive; JMJD2A Tudor: inactive; G9a block: inactive

Results for COC(=O)[C@H]1[C@H]2C[C@@H]3c4[nH]c5ccccc5c4CCN3C[C@H]2C[C@@H](OC(=O)c2cc(OC)c(OC)c(OC)c2)[C@@H]1OC ?
Sfp inh: inactive; G9a block: inconclusive

How did CCN(CC)C(=O)c1csc(Nc2ccc(C)cc2)n1 do in these assays?
HP1b binding inh: inactive; L3MBTL1 inh: inactive; BAZ2B inh: inconclusive; JMJD2A Tudor: inactive; Sfp inh: 20µM; G9a block: 12.6µM

What do the screens show for `COc1cc2c(cc1OC)C(c1ccc(Cl)cc1)=NCC2`?
HP1b binding inh: inactive; L3MBTL1 inh: inactive; BAZ2B inh: inactive; JMJD2A Tudor: inactive; Sfp inh: inactive; G9a block: inactive

How did COc1ccc(C)cc1NC(=O)c1cccc(-c2ccc(OC(C)=O)cc2)c1 do in these assays?
HP1b binding inh: inactive; BAZ2B inh: inactive; JMJD2A Tudor: inactive; Sfp inh: inactive; G9a block: inactive

What do the screens show for `Cc1nc(N)sc1C(=O)N1N=N1`?
HP1b binding inh: inactive; L3MBTL1 inh: inactive; BAZ2B inh: inactive; JMJD2A Tudor: inconclusive; Sfp inh: inactive; G9a block: 8.91µM

Results for N#C/C(=C\c1ccc(O)c(O)c1)C(=O)NCCCc1ccccc1 ?
HP1b binding inh: inconclusive; L3MBTL1 inh: inconclusive; BAZ2B inh: 8.91µM; JMJD2A Tudor: 44.7µM; Sfp inh: 63.1µM!; G9a block: 3.36µM

Results for CN(C)CCOc1ccc2ccccc2c1 ?
HP1b binding inh: inconclusive; L3MBTL1 inh: inactive; BAZ2B inh: 44.7µM; JMJD2A Tudor: 10µM; Sfp inh: inactive; G9a block: 11.2µM

How did CC(C)(C)c1ccc(-n2ncc3c2CCCC3NC(=O)CCCn2cncn2)cc1 (stereo not drawn) do in these assays?
HP1b binding inh: inactive; BAZ2B inh: inactive; JMJD2A Tudor: inactive; Sfp inh: inactive; G9a block: inactive[12.7 µM]

How did Cc1cccc(C(=O)Nc2cccc(C(=O)N3CCOCC3)c2)c1 do in these assays?
HP1b binding inh: inactive; BAZ2B inh: inactive; JMJD2A Tudor: inactive; Sfp inh: inactive; G9a block: inactive

How did COc1ccc(/C=N/NC(=S)NC2CCS(=O)(=O)C2)cc1OC (stereo not drawn) do in these assays?
HP1b binding inh: inactive; L3MBTL1 inh: inactive; BAZ2B inh: inactive; JMJD2A Tudor: inactive; Sfp inh: 56.2µM

Results for CC(Sc1nnc(NC2CC2)s1)C(=O)Nc1ccc(N2CCOCC2)cc1 (stereo not drawn) ?
HP1b binding inh: inactive; L3MBTL1 inh: inactive; BAZ2B inh: inactive; JMJD2A Tudor: inactive; G9a block: 45µM

Results for O=C(NNC(=O)c1ccc(NC(=O)c2ccccc2)cc1)c1ccccc1 ?
HP1b binding inh: inactive; L3MBTL1 inh: inactive; BAZ2B inh: inconclusive; JMJD2A Tudor: inconclusive; Sfp inh: inactive; G9a block: inconclusive

What do the screens show for `Cc1oc(-c2ccccc2)nc1C(=O)O`?
HP1b binding inh: inactive; L3MBTL1 inh: inactive; BAZ2B inh: inactive; JMJD2A Tudor: inactive; Sfp inh: inactive

What do the screens show for `Cc1ccc(S(=O)(=O)/N=C2/NC(=O)/C(=C/c3cc([N+](=O)[O-])ccc3O)S2)cc1`?
HP1b binding inh: inactive; BAZ2B inh: inactive; JMJD2A Tudor: inactive; Sfp inh: inactive; G9a block: 11µM

Compound activity: PubChem, National Center for Advancing Translational Sciences (NCATS)
